# Source: the supplement of paper PMC3334620
# In all, about 33,000 sequences were measured (“E-score (-0.5 to 0.5)”: median about -0.01, highest 2% from about 0.26 on). The list comes from a sample in which the highest values are over-represented; it also holds similar and randomly drawn sequences.
# Molecular target: Ste12 (UniProt P13574)
# Test: PBM E-score (8-mer binding enrichment) (E-score (-0.5 to 0.5)); higher = stronger / more preferred TF binding
# Conditions: protein concentration: 200 nM; construct: GST-DNA-binding domain
# Outline: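 Bound GST-tagged yeast transcription factors, applied at about 100-200 nM to double-stranded universal all-10-mer Agilent arrays, were detected with fluorescent anti-GST. Scans were normalised with masliner. A modified Wilcoxon-Mann-Whitney statistic, the E-score, was assigned to each ungapped eight-base word pooled with its reverse complement by the Universal PBM Analysis Suite.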
# Chain of UniProt P13574 (P13574 whole entry): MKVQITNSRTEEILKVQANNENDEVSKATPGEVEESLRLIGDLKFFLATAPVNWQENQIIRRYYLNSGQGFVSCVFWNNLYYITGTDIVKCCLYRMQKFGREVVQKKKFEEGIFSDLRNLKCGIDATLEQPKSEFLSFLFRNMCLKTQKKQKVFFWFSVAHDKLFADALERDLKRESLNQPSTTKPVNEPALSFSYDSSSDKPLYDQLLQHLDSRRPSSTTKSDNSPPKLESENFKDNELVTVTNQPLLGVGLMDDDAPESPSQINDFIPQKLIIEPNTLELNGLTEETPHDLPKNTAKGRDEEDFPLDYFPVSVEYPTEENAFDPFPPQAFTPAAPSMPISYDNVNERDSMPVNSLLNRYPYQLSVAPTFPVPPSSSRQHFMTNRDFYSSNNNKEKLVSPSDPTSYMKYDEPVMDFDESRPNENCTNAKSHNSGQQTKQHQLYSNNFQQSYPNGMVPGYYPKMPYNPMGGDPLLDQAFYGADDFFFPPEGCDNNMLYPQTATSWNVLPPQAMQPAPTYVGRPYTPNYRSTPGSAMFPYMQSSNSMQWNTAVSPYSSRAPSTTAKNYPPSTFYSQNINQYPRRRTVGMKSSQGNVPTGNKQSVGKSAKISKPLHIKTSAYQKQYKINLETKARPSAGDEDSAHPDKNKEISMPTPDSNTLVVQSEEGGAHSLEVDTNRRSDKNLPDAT
row,Sequence,PBM E-score
1,AACTACTT,-0.00699
2,CTAACAAA,0.0819
3,AATGAAGA,0.304
4,ATTGAGAC,0.122
5,AAATAATT,0.294
6,AATAAAAC,0.245
7,CACACCCG,0.0642
8,AAAAAATC,0.363
9,TCACTTAA,0.191
10,AACGAAAG,0.0635
11,GTAGATCA,0.023
12,AAAATTAG,0.31
13,GGGTTTGA,0.18
14,GGTTGAAC,-0.0192
15,CTGTTTCC,0.0865
16,TCAAGGCA,-0.169
17,ATGTTTCC,0.178
18,CAAAGTCG,0.0234
19,TATAAACA,0.114
20,CGAAGACG,-0.13
21,CTGTGAAC,-0.0759
22,CTTGAGTC,-0.136

row,Sequence,PBM E-score
1,ACTAGAAT,0.277
2,ACCCGCCC,0.361
3,AAAACAAG,0.104
4,GTGAAAAA,0.232
5,ATAAAAAG,0.315
6,AAAATACA,0.143
7,AACTTATT,0.333
8,CTTTCATA,0.205
9,GAAGACTA,-0.0635
10,AATGATAG,0.194
11,CAATATAA,0.316
12,ATTATCCA,0.0202
13,AATAAACA,0.284
14,AATTAGGC,0.179
15,CGCCCCTC,0.351
16,GTATTAAA,0.166
17,AATGAAAG,0.0381
18,CATGGAAA,0.098
19,AAACAATA,0.274
20,ATGTTTCA,0.493
21,ATCCCCTG,-0.157
22,ATAAATTC,0.102

row,Sequence,PBM E-score
1,GGAAAACA,0.177
2,ACGCTGCG,-0.0283
3,ATGTCTGG,0.0356
4,CAAACCCG,0.0369
5,TGTTCAAA,0.17
6,ATTAATAC,0.263
7,GCCAGGTA,-0.127
8,GCGCACCC,-0.0102
9,AAAACGGA,0.273
10,CGTATGAA,0.213
11,GGGGTGGA,0.00832
12,AAAGCGAA,0.133
13,CAATGCGA,-0.00861
14,TCCTCCCA,-0.0691
15,CCCGACGA,0.284
16,ATATTATA,0.18
17,AATTGAAA,0.412
18,TATACAAA,0.127
19,CAAAAACA,0.153
20,ACCCAGGT,-0.218
21,ACGTTTCT,0.064
22,GCGTCTCA,0.166

row,Sequence,PBM E-score
1,GCGCGCGC,0.353
2,GTATGAAC,-0.018
3,GGCTGAAA,0.27
4,CAGCTGCG,-0.0692
5,CGTTTCAC,0.453
6,GGAATGAA,0.281
7,ATCGTTTG,0.0575
8,CAAACGAA,0.101
9,AAGTAAAG,-0.0589
10,ATTAATGG,0.219
11,GGTAGAAC,-0.101
12,GCATTCGC,-0.276
13,TCGTTTAA,0.155
14,ACTGAGCA,-0.119
15,ATTAGGAC,-0.179
16,AAACATGG,0.206
17,TATTTAAA,0.379
18,GCGGTTTA,0.13
19,CAGTTTAC,-0.053
20,ACCCAAAG,-0.0486
21,AGAACTGG,-0.0181
22,TCTTTCAA,0.0772

row,Sequence,PBM E-score
1,AAATCTTC,0.0263
2,AGCTAGTC,-0.133
3,CGCATGAC,-0.0101
4,AGATGAAG,0.102
5,ACCGCGCC,-0.034
6,CAGCTCAC,-0.301
7,CTGTACTC,-0.247
8,ACGTTTCC,-0.0394
9,CAATATGA,0.0995
10,ATTTATTG,0.0911
11,ATTTTAAA,0.348
12,TATTTACA,0.101
13,AATGTCAT,0.0301
14,GAAACGGC,0.229
15,CTTGTGTA,0.0226
16,CGTGAAAG,0.0979
17,ATGTTTCG,0.366
18,GAAATAAA,0.282
19,TACCTATA,0.106
20,ATTAATAA,0.289
21,AGGGGAGA,-0.0864
22,GTGAACGA,0.047
